From PMC12820563, “FoxP3 forms a head-to-head dimer in vivo and stabilizes its multimerization on adjacent microsatellites” come the findings set out here.

Whole data set: some 16,000 sequences, median “rpm ratio (pull-down/input)” near 0.94, cut for the highest 2% near 1.7. Only a selection was taken, and the highest values are over-represented in it overall.

The target in this experiment is T1, MBP-FoxP1dN (Mus musculus, UniProt P58462 326-579).
T1 sequence: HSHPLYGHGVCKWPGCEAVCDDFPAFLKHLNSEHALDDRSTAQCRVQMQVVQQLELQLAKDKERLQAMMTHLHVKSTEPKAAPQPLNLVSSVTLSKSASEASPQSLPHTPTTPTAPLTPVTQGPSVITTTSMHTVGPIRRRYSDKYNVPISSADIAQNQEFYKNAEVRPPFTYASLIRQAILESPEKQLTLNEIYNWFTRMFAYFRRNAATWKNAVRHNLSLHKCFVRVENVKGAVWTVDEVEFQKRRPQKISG
The experiment in a line: PD-seq (MBP pull-down with sequencing); 20 mM Tris-HCl pH 7.5, 100 mM NaCl, 1.5 mM MgCl2, 0.4 uM protein, 0.1 uM dsDNA library, 30 min, room temperature, amylose pull-down; high values mean tight binding. The conditions noted are these: protein: recombinant; tags: His6-MBP; chain copies: 2; dsDNA, one strand shown. Summed up: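 The N-terminus-lacking fragment of mouse FoxP3 or FoxP1 carried a His6-MBP tag and was expressed in E. coli. At 0.4 µM it was incubated with 0.1 µM Klenow-filled degenerate double-stranded DNA library for 30 min at room temperature in Tris pH 7.5 buffer with NaCl and MgCl2, and complexes were caught on amylose resin, washed three times, released with proteinase K, PCR-barcoded and Illumina-sequenced. Binding is reads-per-million enrichment of pull-down over input with replicates pooled.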
On to “GATGATTGTTCTCCCAGCTGATGAATTGCCTATGTCGAGTAAACAAATTTTCCTAATCTTTCTGTTCAAGCGCCATCTAC”, for which the binding signal is 0.918 RPM ratio (pull-down/input).
The value for “GATGATTGTTCTCCCAGCTGATGAATTGGCTTAGTCGAGTAAACAAATTTTCCTAATCTTTCTGTTCAAGCGCCATCTAC” was 0.844 RPM ratio (pull-down/input).
Under “GATGATTGTTCTCCCAGCTGATGAATTCTTTGTTTCGAGTAAACAAATTTTCCTAATCTTTCTGTTCAAGCGCCATCTAC” stands 1.23 RPM ratio (pull-down/input); under “GATGATTGTTCTCCCAGCTGATGAATTGTTCGAGTCGAGTAAACAAATTTTCCTAATCTTTCTGTTCAAGCGCCATCTAC”, 1.05 RPM ratio (pull-down/input); under “GATGATTGTTCTCCCAGCTGATGAATTTGTTGCTTCGAGTAAACAAATTTTCCTAATCTTTCTGTTCAAGCGCCATCTAC”, 1.54 RPM ratio (pull-down/input).
Under “GATGATTGTTCTCCCAGCTGATGAATTTAGGTACTCGAGTAAACAAATTTTCCTAATCTTTCTGTTCAAGCGCCATCTAC” stands 0.947 RPM ratio (pull-down/input); under “GATGATTGTTCTCCCAGCTGATGAATTGCTATGTTCGAGTAAACAAATTTTCCTAATCTTTCTGTTCAAGCGCCATCTAC”, 1.24 RPM ratio (pull-down/input); under “GATGATTGTTCTCCCAGCTGATGAATTACTTTGCTCGAGTAAACAAATTTTCCTAATCTTTCTGTTCAAGCGCCATCTAC”, 1.02 RPM ratio (pull-down/input).
In the case of “GATGATTGTTCTCCCAGCTGATGAATTGGTTGGTTCGAGTAAACAAATTTTCCTAATCTTTCTGTTCAAGCGCCATCTAC”, the binding signal was 1 RPM ratio (pull-down/input).
Under “GATGATTGTTCTCCCAGCTGATGAATTACCCGGTTCGAGTAAACAAATTTTCCTAATCTTTCTGTTCAAGCGCCATCTAC” stands 0.848 RPM ratio (pull-down/input).
The value for “GATGATTGTTCTCCCAGCTGATGAATTATTGCTGTCGAGTAAACAAATTTTCCTAATCTTTCTGTTCAAGCGCCATCTAC” was 1.67 RPM ratio (pull-down/input); that for “GATGATTGTTCTCCCAGCTGATGAATTCCTAAAATCGAGTAAACAAATTTTCCTAATCTTTCTGTTCAAGCGCCATCTAC” was 0.966 RPM ratio (pull-down/input); that for “GATGATTGTTCTCCCAGCTGATGAATTTGTTGTCTCGAGTAAACAAATTTTCCTAATCTTTCTGTTCAAGCGCCATCTAC” was 2.42 RPM ratio (pull-down/input).
The value for “GATGATTGTTCTCCCAGCTGATGAATTTAAAACATCGAGTAAACAAATTTTCCTAATCTTTCTGTTCAAGCGCCATCTAC” was 1.37 RPM ratio (pull-down/input).
Consider “GATGATTGTTCTCCCAGCTGATGAATTCGTCTCTTCGAGTAAACAAATTTTCCTAATCTTTCTGTTCAAGCGCCATCTAC”, for which the binding signal is 0.871 RPM ratio (pull-down/input).
The value for “GATGATTGTTCTCCCAGCTGATGAATTGTTTAGTTCGAGTAAACAAATTTTCCTAATCTTTCTGTTCAAGCGCCATCTAC” was 1.94 RPM ratio (pull-down/input).
Under “GATGATTGTTCTCCCAGCTGATGAATTTCTGTCATCGAGTAAACAAATTTTCCTAATCTTTCTGTTCAAGCGCCATCTAC” stands 1.15 RPM ratio (pull-down/input).
The value for “GATGATTGTTCTCCCAGCTGATGAATTATTGTCGTCGAGTAAACAAATTTTCCTAATCTTTCTGTTCAAGCGCCATCTAC” was 1.56 RPM ratio (pull-down/input).
